Source: PubChem
LGR2 inh: inhibitors of bursicon-induced LGR2 CRE-luciferase signal, primary screen, cell-based, HEK293, CRE-luciferase reporter, bursicon stimulation; Drosophila bursicon receptor LGR2 (rickets); inhibition, % at 9.99 µM; bursicon-stimulated, 4 h; 380,000 tested, 0.35% active;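 active = drop in luminescence signal, shown as inhibition above about 50% in the replicate tests, limit read from the data, passing the limit was not always enough; inconclusive = probably only some replicates passing the limit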;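 also: agonist challenge used bursicon conditioned medium at about half maximal strength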
TROY NFkB inh: inhibitors of TROY-driven NF-kB signaling, primary screen, Q293 LMP1-TROYcd cells, NF-kB luciferase, uHTS. Q293 LMP1-TROYcd NF-kB luciferase reporter, 4 h. inhibition, % at 10 µM. 360,000 tested, 0.98% active;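 active = compounds whose plate-normalised and pattern-corrected inhibition of the luciferase reporter signal at the single screening dose is 50% or more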
EBV LMP1 NFkB: EBV LMP1-driven NF-kappaB luciferase reporter inhibitors, primary screen, cell-based, luminescence, single point; LMP1-induced NF-kappaB luciferase reporter cells; inhibition, % at 12.5 µM; 350,000 tested, 0.69% active; in the data active = inhibition above about 41%; inconclusive = no clear call, values can overlap the other calls;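 also: 0% = neutral control wells and 100% = reference inhibitor control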
MITF act: activators of MITF-driven TRPM1 promoter reporter, primary screen, cell-based, SK-MEL-5, luciferase, single point. SK-MEL-5 TRPM1-promoter luciferase, 24 h; % of positive control, neutral wells = 0. activation, % at 12.5 µM. 300,000 tested, 0.75% active. AID 588334, 2011;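 active = mean activation of at least 80% with every replicate also reaching 80%; inconclusive = mean reaches 80% but some replicate falls short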;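 also: 0% = neutral control wells and 100% = parthenolide positive control wells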
TRPM1 prom inh: inhibitors of MITF-dependent TRPM1 promoter reporter, primary screen, cell-based, SK-MEL-5, single point, luciferase. SK-MEL-5 TRPM1 promoter luciferase, 24 h. inhibition, % at 12.5 µM. 330,000 tested, 0.83% active;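 active = mean inhibition across replicates of 60% or more, whatever share of single replicates reaches that level; inconclusive = some that reach 60%, reason not given; inactive = mean inhibition across replicates below 60%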
TWEAK-Fn14 inh: inhibitors of TWEAK-Fn14 signaling, primary screen, luciferase reporter cells, uHTS. inhibition, % at 10 µM. TWEAK-stimulated Fn14 reporter cells, luciferase luminescence, 8 h. 360,000 tested, 2% active. AID 1159606, 2016; in the data active = inhibition above about 50%
An asterisk follows results filed as active; ? = inconclusive; · = not tested or not shown. Compounds with a hit are over-represented: about 3% of the library has one in this group of screens.

SMILES	LGR2 inh	TROY NFkB inh	EBV LMP1 NFkB	MITF act	TRPM1 prom inh	TWEAK-Fn14 inh
Cc1nc2c(cnn2-c2ccccc2Cl)c(=O)n1-c1ccc(N2CCC(C)CC2)cc1	·	7	7	-11	13	-7
Cc1ccc(Nc2nc(N)nc(CSc3nc4ccccc4s3)n2)cc1	·	44	-20	39	-38	83*
Cc1ccnc(NC(=O)c2ccc3c(c2)OCO3)c1	32	15	13	74	-75	55*
Cc1[nH]n(-c2ccccc2)c(=O)c1N=Nc1c(O)cc(S(=O)(=O)N(C)C)c2ccccc12	20	49	23	-53	58	88*
CCc1nnc(NC(=O)CSc2nnc(-c3c[nH]c4ccccc34)n2CC)s1	·	-6	-11	17	-8	14
C[C@H](O)C#Cc1ccc2c(c1)O[C@@H](CN(C)Cc1ccncc1)[C@H](C)CN([C@H](C)CO)S2(=O)=O	11	·	·	·	·	·
CCOC(=O)N1CCN(c2ccc(F)cc2[N+](=O)[O-])CC1	·	11	-3	7	-6	4
Cc1ccc(C(=O)Nc2ccc3ncccc3c2)cc1	74*	56*	45*	-47	48	94*
Cc1csc(NC(=O)Cc2coc3cc(C)c(C(C)C)cc23)n1	·	55*	6	5	-4	-31
Cc1csc2c(N3CCN(C(=O)Nc4ccc(Cl)c(Cl)c4)CC3)ncnc12	6	63*	14	·	7	16
O=C(NC(NC(=S)Nc1cccc(C(=O)O)c1)C(Cl)(Cl)Cl)OCc1ccccc1 (stereo unspecified)	-1	-3	5	1	-3	11
Nc1c(N(CCC2=CCCCC2)C(=O)Cc2ccc(F)cc2)c(=O)[nH]c(=O)n1Cc1ccccc1	-6	-8	0	-2	0	13
c1ccc(SCc2nc(-c3ccccn3)no2)cc1	·	-35	-18	83*	-80	9
C[C@H]1CN([C@@H](C)CO)C(=O)c2cc(-c3cccc(C#N)c3)cnc2O[C@@H]1CN(C)C(=O)c1cnccn1	15	·	·	·	·	·
COc1ccc(NC(=O)CSc2nnc(-c3cccs3)n2-c2ccccc2)cc1	·	-27	9	1	0	54*
COCc1cn(CC[C@@H]2CC[C@@H](NC(=O)CCN3CCCCC3)[C@H](CO)O2)nn1	3	·	·	·	·	·
O=C(C[C@@H]1C=C[C@H](NC(=O)C2CC2)[C@@H](CO)O1)NC1CCC1	9	·	·	·	·	·
O=C(CSC1=N/C(=C/c2ccc(Cl)c(Cl)c2)C(=O)N1c1ccccc1F)NC1CC1	7	18	7	2	0	61*
CCOc1ncccc1C(=O)Nc1ccc(C)c(S(=O)(=O)N2CCCCCC2)c1	6	28	9	-13	14	63*
Cc1cc(C(=O)CSc2nc3ccccc3[nH]2)c(C)n1C	·	-15	-14	70	-71	-10
Clc1ccc(Cc2noc(-c3cccs3)n2)cc1	·	-95	-26	112*	-111	-9
O=C(NC(=S)N1CCN(c2ccc(O)cc2)CC1)c1ccco1	-4	11	-1	9	-10	7
O=C(NC(=S)Nc1nc2c(s1)CCCC2)c1ccc(C(=O)c2ccccc2)cc1	3	-31	2	2	2	25
COc1ccc(-c2csc(NC(C)c3nc4cc(Cl)c(Cl)cc4n3CCCO)n2)cc1 (stereo unspecified)	-3	55*	-6	0	-2	48
Cc1cc(/C=C(\C#N)C(=O)N2CCOCC2)c(C)n1C1CCCC1	52*	74*	20	-4	8	74*
SMILES	LGR2 inh	TROY NFkB inh	EBV LMP1 NFkB	MITF act	TRPM1 prom inh	TWEAK-Fn14 inh
NC(=N\N=Cc1ccccc1)/C(N)=N/N=Cc1ccccc1	-11	-42	·	·	·	-28
C[C@H]1CN([C@@H](C)CO)C(=O)c2cc(NC(=O)CCC(F)(F)F)ccc2O[C@@H]1CN(C)Cc1ccccc1	9	·	·	·	·	·
COc1cc2c(cc1OC)C(c1ccc(-c3cc(Cl)ccc3Cl)o1)=NCC2	·	7	16	-28	29	36
COc1ccc(-c2cc(C(=O)NCc3cccs3)no2)cc1	-41	-43	-8	92*	-87	-23
C[C@@H]1CCCCO[C@H](CN(C)CC2CCCCC2)[C@H](C)CN([C@@H](C)CO)C(=O)c2cc(NC(=O)Nc3ccc4c(c3)OCO4)ccc2O1	16	·	·	·	·	·
Cc1cc(C(=O)COC(=O)C2=COCCO2)c(C)n1-c1ccccc1	91*	87*	72*	-80	81*	103*
O=c1oc(-c2ccco2)nc2c1cnn2-c1ccccc1	·	15	-2	-19	18	12
C[C@@H]1CCCCO[C@@H](CN(C)CC2CC2)[C@H](C)CN([C@H](C)CO)C(=O)c2cc(NC(=O)CCC(F)(F)F)ccc2O1	-9	·	·	·	·	·
Cn1c2ccccc2c(=O)c2ccc(C#Cc3ccc(N)cc3)cc21	·	50*	2	27	-21	16
COC(=O)[C@]12CCCCC=C1N(Cc1cccc3ccccc13)C(=O)[C@H](CC(=O)NCc1ccc(OC)c(OC)c1)C2	89*	63*	·	·	·	97*
c1ccc(-c2noc(-c3ccc4ccccc4c3)n2)cc1	·	69*	9	-39	43	81*
COc1cc(-c2nc(-c3ccc(NC(=O)c4ccc(Br)o4)cc3)no2)cc(OC)c1OC	·	8	15	·	-11	59*
CCOC(=O)c1ccc(Nc2ncnc3ccccc23)cc1	-22	2	2	56	-54	8
CNC(=O)c1sc(N2N=C3/C(=C/c4ccccc4)CCCC3C2c2ccccc2)nc1C (stereo unspecified)	21	30	12	-5	3	58*
Cc1nn(C2CCS(=O)(=O)C2)c(Cl)c1/C=C/C(=O)OCC(=O)c1cc(C)n(-c2ccc(F)cc2)c1C (stereo unspecified)	19	42	27	-19	17	59*
C[C@H](CO)N1C[C@H](C)[C@H](CN(C)C(=O)Nc2ccc3c(c2)OCO3)Oc2ccc(NC(=O)Cn3cnnn3)cc2CC1=O	21	·	·	·	·	·
Cc1ccc(NC(=O)c2cc(C)n(-c3ccccc3)c2C)cc1	·	89*	31	-50	50	97*
Cc1cc(C(=O)COC(=O)c2n[nH]c3ccccc23)c(C)n1C	·	-53	16	·	-1	35
